From PubChem BioAssay (EPA / NIEHS) come the findings set out here.

The source made the active and inactive calls. Rule for the calls: active = hit-call score of the fitted dose curve at least 0.9, where 1 is the maximum; inactive = score below 0.9.

Common to all, as to details: mRNA level, 48 h; actives raise or lower the signal
Read-out in experiment [1]: Forkhead box O1 (FOXO1), FOXO1 (gene 2308)
In words: LTEA_HepaRG_FOXO1: Life Technologies and Expression Analysis (LTEA) Assay for Forkhead box O1 (FOXO1) using HepaRG (AID 2283456). The method in brief: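 Using one lot of HepaRG hepatic cells kept in 0.5% DMSO, the team applied test chemicals in duplicate, half-log dilutions from 100 uM, for 48 h. Expression, normalised to ACTB/GAPDH/POLR2A, was compared with vehicle in either direction.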

Read-out in experiment [2]: growth arrest and DNA damage 45 (GADD45A), GADD45A (gene 1647)
As to the kind of experiment: LTEA_HepaRG_GADD45A: Life Technologies and Expression Analysis (LTEA) Assay for growth arrest and DNA damage 45 (GADD45A) using HepaRG (AID 2283458). The method in brief:
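Eight-point concentration-response in HepaRG cells: 48 h chemical exposure, 0.5% DMSO vehicle, top dose 100 uM. Normalized qRT-PCR mRNA readout with bidirectional fitting relative to DMSO.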

Read-out in experiment [3]: Forkhead box O3 (FOXO3), FOXO3 (gene 2309)
In words: LTEA_HepaRG_FOXO3: Life Technologies and Expression Analysis (LTEA) Assay for Forkhead box O3 (FOXO3) using HepaRG (AID 2283459). The essentials:
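Gene-expression endpoint: FOXO3 transcript level by qRT-PCR in HepaRG cultures treated 48 h with chemicals up to 100 uM (half-log, 0.5% DMSO vehicle).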

Read-out in experiment [4]: ABC Transporter (ABCB1), ABCB1 (gene 5243)
As to the kind of experiment: LTEA_HepaRG_ABCB1: Life Technologies and Expression Analysis (LTEA) Assay for ABC Transporter (ABCB1) using HepaRG (AID 2283460). The essentials: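 Human liver HepaRG line treated 48 h with up to 100 uM compound (eight half-log points, 0.5% DMSO); ABCB1 mRNA change fitted bidirectionally against DMSO controls.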

Read-out in experiment [5]: growth arrest and DNA damage 45 (GADD45B), GADD45B (gene 4616)
In words: LTEA_HepaRG_GADD45B: Life Technologies and Expression Analysis (LTEA) Assay for growth arrest and DNA damage 45 (GADD45B) using HepaRG (AID 2283461). The essentials:
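Differentiated HepaRG cells, plated 48 h then switched to serum-free induction medium, were exposed 48 h in duplicate to eight half-log concentrations from 100 uM in 0.5% DMSO; mRNA quantified by qRT-PCR, normalized to ACTB/GAPDH/POLR2A, bidirectional fit versus DMSO.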

Read-out in experiment [6]: ABC Transporter (ABCC3), ABCC3 (gene 8714)
In words: LTEA_HepaRG_ABCC3: Life Technologies and Expression Analysis (LTEA) Assay for ABC Transporter (ABCC3) using HepaRG (AID 2283462). The essentials: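 HepaRG cells in serum-free induction medium were exposed for 48 h in duplicate to 8-point half-log concentrations topping at 100 uM in 0.5% DMSO. ABCC3 mRNA was measured by qRT-PCR normalized to ACTB, GAPDH and POLR2A, with bidirectional fitting versus DMSO.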

Read-out in experiment [7]: ABC Transporter (ABCB11), ABCB11 (gene 8647)
As to the kind of experiment: LTEA_HepaRG_ABCB11: Life Technologies and Expression Analysis (LTEA) Assay for ABC Transporter (ABCB11) using HepaRG (AID 2283463). The method in brief:
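Using HepaRG cultures held in 0.5% DMSO, chemicals were tested at half-log dilutions from 100 uM for 48 h. Induction or suppression of ABCB11 mRNA, normalized to ACTB, GAPDH and POLR2A, was fitted bidirectionally against vehicle.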

Read-out in experiment [8]: ABC Transporter (ABCC2), ABCC2 (gene 1244)
In words: LTEA_HepaRG_ABCC2: Life Technologies and Expression Analysis (LTEA) Assay for ABC Transporter (ABCC2) using HepaRG (AID 2283464). The essentials:
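HepaRG cells were plated 48 h, switched to serum-free induction medium, then exposed in duplicate for 48 h to 8 concentrations (top 100 uM, half-log steps, 0.5% DMSO). ABCC2 mRNA was measured by qRT-PCR normalized to ACTB/GAPDH/POLR2A; bidirectional fitting versus DMSO.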

Read-out in experiment [9]: Broad substrate specificity ATP-binding cassette transporter ABCG2 (Homo sapiens) (UniProt Q9UNQ0)
In words: LTEA_HepaRG_ABCG2: Life Technologies and Expression Analysis (LTEA) Assay for ABC Transporter (ABCG2) using HepaRG (AID 2283465). The essentials: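 Gene expression of ABCG2 in HepaRG liver cells is quantified by qRT-PCR following 48 h exposure across an eight-point series topping at 100 uM. Values come from bidirectional fitting relative to DMSO vehicle.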

Read-out in experiment [10]: ATP-citrate lyase (ACLY), ACLY (gene 47)
As to the kind of experiment: LTEA_HepaRG_ACLY: Life Technologies and Expression Analysis (LTEA) Assay for ATP-citrate lyase (ACLY) using HepaRG (AID 2283466). The method in brief: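 ACLY expression changes in human HepaRG liver cells are quantified by qRT-PCR after 48 h exposure to test chemicals (maximum 100 uM, half-log steps). Values are fitted in both directions relative to 0.5% DMSO vehicle.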

Read-out in experiment [11]: Peroxisomal acyl-coenzyme A oxidase 1 (ACOX1) gene, ACOX1 (gene 51)
As to the kind of experiment: LTEA_HepaRG_ACOX1: Life Technologies and Expression Analysis (LTEA) Assay for Peroxisomal acyl-coenzyme A oxidase 1 (ACOX1) gene using HepaRG (AID 2283467). The essentials: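 Human HepaRG hepatic cultures, 48 h treatment with test chemicals up to 100 uM. ACOX1 expression read by qRT-PCR relative to 0.5% DMSO vehicle.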

Read-out in experiment [12]: Alkaline Phosphatase, Placental (ALPP) gene, ALPP (gene 250)
In words: LTEA_HepaRG_ALPP: Life Technologies and Expression Analysis (LTEA) Assay for Alkaline Phosphatase, Placental (ALPP) gene using HepaRG (AID 2283468). The essentials:
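Differentiated human HepaRG cells were plated and cultured 48 h, then exposed in duplicate for 48 h in serum-free induction medium to eight half-log concentrations from 100 uM in 0.5% DMSO. ALPP mRNA was measured by TaqMan qRT-PCR, normalized to ACTB, GAPDH, POLR2A.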

Read-out in experiment [13]: Bcl-2 (BAD) gene, BAD (gene 572)
In words: LTEA_HepaRG_BAD: Life Technologies and Expression Analysis (LTEA) Assay for Bcl-2 (BAD) gene using HepaRG (AID 2283469). The method in brief: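 Activity values reflect up- or down-regulation of BAD mRNA in human HepaRG hepatic cells treated 48 h in serum-free medium, with eight-point half-log dosing capped at 100 uM and 0.5% DMSO vehicle.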

Read-out in experiment [14]: Bcl-2 (BAX) gene, BAX (gene 581)
As to the kind of experiment: LTEA_HepaRG_BAX: Life Technologies and Expression Analysis (LTEA) Assay for Bcl-2 (BAX) gene using HepaRG (AID 2283470). The method in brief:
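Human HepaRG cells treated in duplicate for 48 h across eight concentrations (max 100 uM, 0.5% DMSO); BAX expression measured by qRT-PCR.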

Read-out in experiment [15]: adenosine kinase (ADK) gene, ADK (gene 132)
As to the kind of experiment: LTEA_HepaRG_ADK: Life Technologies and Expression Analysis (LTEA) Assay for adenosine kinase (ADK) gene using HepaRG (AID 2283471). The essentials: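 HepaRG (human liver), 48 h chemical exposure, 8-pt half-log series, top 100 uM, 0.5% DMSO vehicle. Readout: ADK mRNA by qRT-PCR vs housekeeping genes; bidirectional curve fit relative to DMSO baseline.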

Read-out in experiment [16]: Alpha-fetoprotein (AFP) gene, AFP (gene 174)
In words: LTEA_HepaRG_AFP: Life Technologies and Expression Analysis (LTEA) Assay for Alpha-fetoprotein (AFP) gene using HepaRG (AID 2283472). The method in brief: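 Measures AFP mRNA change in HepaRG after 48 h chemical exposure (8 half-log concentrations, highest 100 uM, 0.5% DMSO). Fold change relative to DMSO, fitted in both directions.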

Read-out in a further experiment: BCL2L11 (gene 10018)
In words: LTEA_HepaRG_BCL2L11: Life Technologies and Expression Analysis (LTEA) Assay for Bcl-2 (BCL2L11) gene using HepaRG (AID 2283473). The essentials: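 Differentiated human HepaRG cells in serum-free induction medium were exposed in duplicate for 48 h to eight concentrations (top 100 uM, half-log steps, 0.5% DMSO). BCL2L11 mRNA was quantified by TaqMan qRT-PCR, normalized to ACTB/GAPDH/POLR2A, bidirectional fit versus DMSO.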

Read-out in experiment [17]: Apoptosis regulator Bcl-2 (Homo sapiens) (UniProt P10415)
As to the kind of experiment: LTEA_HepaRG_BCL2: Life Technologies and Expression Analysis (LTEA) Assay for Bcl-2 gene using HepaRG (AID 2283475). The method in brief:
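Each chemical was tested in duplicate on HepaRG cultures held in serum-free induction medium for 48 h, highest concentration 100 uM with half-log dilutions. Transcript levels came from multiplexed qRT-PCR, normalised to housekeeping genes; activity was scored in either direction relative to DMSO.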

Read-out in experiment [18]: Bcl-2 (BID) gene, BID (gene 637)
In words: LTEA_HepaRG_BID: Life Technologies and Expression Analysis (LTEA) Assay for Bcl-2 (BID) gene using HepaRG (AID 2283476). The essentials: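 Assay used HepaRG hepatic cells treated 48 h in serum-free medium with half-log dilutions from 100 uM. Endpoint: BID mRNA, qRT-PCR, normalized to ACTB/GAPDH/POLR2A.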

Sequence of Apoptosis regulator Bcl-2 (Homo sapiens) (P10415 whole entry, looked up): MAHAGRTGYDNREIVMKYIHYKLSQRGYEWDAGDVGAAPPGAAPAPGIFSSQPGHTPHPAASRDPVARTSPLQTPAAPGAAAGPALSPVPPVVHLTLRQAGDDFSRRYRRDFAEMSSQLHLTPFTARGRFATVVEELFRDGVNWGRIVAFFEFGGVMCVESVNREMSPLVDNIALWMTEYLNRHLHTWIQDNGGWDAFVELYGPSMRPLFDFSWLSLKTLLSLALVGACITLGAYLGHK
Sequence of Broad substrate specificity ATP-binding cassette transporter ABCG2 (Homo sapiens) (Q9UNQ0 whole entry, looked up): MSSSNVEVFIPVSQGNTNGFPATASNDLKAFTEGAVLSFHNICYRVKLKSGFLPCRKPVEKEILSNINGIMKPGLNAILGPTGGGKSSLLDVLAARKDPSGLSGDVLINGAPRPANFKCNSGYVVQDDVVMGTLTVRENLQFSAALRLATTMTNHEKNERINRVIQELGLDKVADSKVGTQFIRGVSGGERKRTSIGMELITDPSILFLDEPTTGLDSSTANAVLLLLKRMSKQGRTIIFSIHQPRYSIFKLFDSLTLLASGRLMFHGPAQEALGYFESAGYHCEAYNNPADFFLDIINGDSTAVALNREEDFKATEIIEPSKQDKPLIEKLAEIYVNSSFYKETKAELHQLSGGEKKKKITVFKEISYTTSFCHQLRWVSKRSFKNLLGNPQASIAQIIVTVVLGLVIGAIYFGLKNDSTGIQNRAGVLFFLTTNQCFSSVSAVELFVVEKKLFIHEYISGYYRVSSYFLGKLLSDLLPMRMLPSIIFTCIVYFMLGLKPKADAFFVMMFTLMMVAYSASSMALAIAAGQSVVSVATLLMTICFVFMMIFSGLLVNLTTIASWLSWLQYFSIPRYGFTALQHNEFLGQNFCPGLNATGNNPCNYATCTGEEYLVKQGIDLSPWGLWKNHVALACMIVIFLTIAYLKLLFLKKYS

As for `C=C(C)C(=O)[O][Sn]([CH2]CCC)([CH2]CCC)[CH2]CCC`, the half-maximal activity concentration (AC50) (in general, the concentration giving half of the maximal activity seen) was 1.98 µM (active) in [1]; 314 nM (active) in experiment [2]; 3.08 µM (active) in experiment [4]; 3.06 µM (active) in [6]; 2.02 µM (active) in [7]; 3.35 µM (active) in experiment [8]. The AC50 in experiment [9] is 917 nM (active); in [12] it was 1.58 µM (active); in [14], 92.1 µM (active); in experiment [16], 2.17 µM (active); with BCL2L11 (gene 10018), 88.3 µM (active); in [17], 2.07 µM (active). The AC50 in experiment [18] was 1.58 µM (active). In addition, the molecule was called inactive in experiment [3], in [5], in experiment [10], in experiment [11], in experiment [13] and in experiment [15].

With `ClC1(Cl)C2(Cl)C3(Cl)C4(Cl)C(Cl)(Cl)C5(Cl)C3(Cl)C1(Cl)C5(Cl)C24Cl` (stereo unspecified), the molecule was classed as inactive in [1], in [2], in [3], in experiment [4], in experiment [5] and in [6]. For the same molecule, the outcome in experiment [7], in [8], in experiment [9], in experiment [11], in experiment [12] and in experiment [13] was inactive. Further, the molecule was called inactive (in experiment [14]; in [15]; in [16]; in the experiment with BCL2L11 (gene 10018); in experiment [17]; in experiment [18]). Also, the AC50 in experiment [10] was 5.15 µM (active).

As to `O=c1[nH]c(=O)[nH]c(=O)[nH]1`, the call in [1], in experiment [2], in [3], in experiment [4], in experiment [5] and in experiment [6] was inactive. Also, the molecule was called inactive in [7], in experiment [8], in experiment [9], in experiment [10], in [11] and in experiment [12]. Also, the molecule was called inactive (in [13]; in experiment [14]; in experiment [15]; in [16]; with BCL2L11 (gene 10018); in experiment [17]). The result in experiment [18] was inactive.

As for `Cn1sc(Cl)cc1=O`, the call in [1], in [2], in experiment [3], in experiment [4], in experiment [5] and in [6] was inactive. Besides, the call in experiment [7], in experiment [8], in experiment [9], in experiment [10], in experiment [11] and in [12] was inactive. The call (in experiment [13]; in experiment [14]; in experiment [15]; in experiment [16]; with BCL2L11 (gene 10018); in experiment [17]) was inactive. For the same molecule, the result in [18] was inactive.
